Laboratory results published in PubChem BioAssay AID2685 (National Center for Advancing Translational Sciences (NCATS), 2010).
In all, about 320,000 compounds went through this assay and about 2,100 (0.66%) were called active. Another 53% or so got no clear call; they are omitted. The call rests on the fitted dose curve; in most records, active means well fitted inhibition curve with a large enough effect in the signal ratio, with a control signal flat (not every such curve was filed as active); inconclusive means small, poorly fitted or top-dose-only effect, or effect the other way, or a change in a side signal; inactive means flat fitted curve, though single readings scatter; the % refers to the signal ratio. The sample as a whole holds a higher share of actives than the screen did.

Test: qHTS Assay for Lipid Storage Modulators in Drosophila S3 Cells;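 on cell number change: cells counted by Cell Tracker Red CMTPX staining in the red channel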; on lipid storage change, negative = inhibition: on the % scale 0 is the no-effect control and ±100 the full control effect
Conditions: BODIPY lipid droplet fluorescence, 18-24 h, cells fed with added oleic acid; cell number change: measured here: cell count max response; series mostly up to 46.1 µM; lipid storage change, negative = inhibition: at the top concentration
How it was run: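 Drosophila S3 cells got compounds at several concentrations plus oleic acid (400 uM solution). Laser-scanning cytometry with 488 nm excitation read lipid droplets at 500-530 nm and cells at 575-640 nm. Percent activity was relative to 20 uM Triacsin C.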
Potency means the concentration at half of the fitted maximal effect.

SMILES | lipid storage change, negative = inhibition | cell number change [%] | Potency | outcome
C=CCC(NCc1ccco1)c1ccc(OC)cc1 (stereo not drawn) | -17.7% (inactive) | -21.6 | – | –
CCn1c(SCC(=O)Nc2sc3c(c2C#N)CCC(C(C)(C)C)C3)nnc1-c1ccco1 (stereo not drawn) | -2.66% (inactive) | -7.68 | – | –
O=C(O)c1cccc(S(=O)(=O)Nc2ccc3oc(=O)sc3c2)c1 | -2.72% (inactive) | 4.14 | – | –
CC(C)(C)OC(=O)N/N=C/c1cccc([N+](=O)[O-])c1 | -1.02% (inactive) | 14.2 | – | –
Cc1cc(Oc2nnnn2-c2ccccc2)ccc1Cl | -2.18% (inactive) | – | – | –
COc1ccc(/C=N/NC(=O)CCn2nc(C)cc2C)cc1 | 13.7% (inactive) | 9.01 | – | –
COc1ccccc1N1CCN(C(=O)C(=O)c2cn(CC(=O)N3CCCCCC3)c3ccccc23)CC1 | – | -23.8 | 11.6 µM (active) | –
CCC1CCCCN1CCCNC(=O)c1ccc(/C=C2/Sc3ccccc3NC2=O)cc1 (stereo not drawn) | – | -7.79 | 5.17 µM (active) | –
C[C@H](NC(=O)c1nc[nH]c1C(=O)N(C)Cc1ccccc1)C(=O)OC(C)(C)C | – | 20.3 | 0.651 µM (active) | –
CC1Sc2ccc(S(=O)(=O)NCCc3ccc(Cl)cc3)cc2NC1=O (stereo not drawn) | – | – | – | inactive
CCCN(CCC)Cc1c(C(=O)N/N=C/c2ccco2)nnn1-c1nonc1N | 4.78% (inactive) | 1.25 | – | –
COC(=O)C1(C(F)(F)F)N=C(C(F)(F)F)Nc2ccc(Cl)cc21 (stereo not drawn) | -2.99% (inactive) | 5.94 | – | –
COc1cc(S(=O)(=O)NCc2ccccc2)ccc1F | – | 6.61 | – | inactive
O=C(NNC(=S)NC1CC2C=CC1C2)c1cccnc1 (stereo not drawn) | 2.66% (inactive) | 2.14 | – | –
COc1ccccc1/C=C/C(=O)OCC(=O)c1cc(C)n(C)c1C | – | -22.1 | 1.3 µM (active) | –
O=C(NC1CCCN(CCc2ccccc2)C1)C1CCCC1 (stereo not drawn) | -3.29% (inactive) | 8.14 | – | –
Cc1c(Cl)cccc1NC(=O)CCCCCN1C(=O)CCC1=O | – | – | – | inactive
N#Cc1c(-c2ccccc2)cc(-c2ccc3c(c2)OCO3)[nH]c1=O | – | -26.7 | 8.2 µM (active) | –
CCS(=O)(=O)n1nc(-c2ccco2)nc1N | – | 19.9 | – | inactive
Cn1nc(-c2ccccc2)cc1NC(=O)Nc1ccccc1F | – | -4 | – | inactive

SMILES | lipid storage change, negative = inhibition | cell number change [%] | Potency | outcome
COc1ccc(CCNC(=O)COc2ccc(S(=O)(=O)NC3CCCCC3)cc2Cl)cc1OC | – | -27.7 | 8.2 µM (active) | –
COc1ccc(-n2nc([N+](=O)[O-])c(=NCCc3ccc(OC)c(OC)c3)n2O)cc1 | – | -7.82 | 0.82 µM (active) | –
O=C(NN1CCOCC1)c1cccc(Cl)c1 | -1.82% (inactive) | 14.2 | – | –
Cn1c(SCC(=O)Nc2nccs2)nnc1-c1ccco1 | 8.24% (inactive) | 19.7 | – | –
C=CCN(C(=O)Cn1c(C(=O)OC)cc2oc(C)cc21)c1ccccc1 | -6.54% (inactive) | -13 | – | –
O=C(NN1C(=O)C2C3C=CC(C4CC34)C2C1=O)c1ccc(Cl)c(Cl)c1 (stereo not drawn) | -0.569% (inactive) | 1.92 | – | –
CC(C)N(Cc1ccccc1)S(=O)(=O)c1cccs1 | -12.8% (inactive) | – | – | –
O=C(CCc1nnc(COc2ccccc2)o1)NCc1ccccc1 | 1.25% (inactive) | -8.23 | – | –
O=C(CCC(=O)c1ccc(Cl)cc1)NCc1ccccc1 | – | -20.1 | – | inactive
COc1ccc2c(c1)C1=NN(/C(C)=C\C(C)=O)C(c3ccccc3)C1CC2 (stereo not drawn) | -2.18% (inactive) | -20.1 | – | –
COc1ccc(C2=CC(=O)C[C@H](c3ccc(F)cc3)C2)cc1F | – | – | – | inactive
Nn1cc(-c2ccccc2)nc1SCC(=O)NCC(F)(F)F | – | – | – | inactive
O=C(NCCc1ccccc1)/C(=C\c1ccc([N+](=O)[O-])cc1)NC(=O)c1ccco1 | – | – | – | inactive
COc1ccc2nc(/C=N/NC(=O)[C@H](CCSC)NC(=O)OC(C)(C)C)ccc2c1 | 0.135% (inactive) | 13.4 | – | –
Cc1ccc(C(=O)Nc2ccccc2C(=O)NC(Cc2c[nH]c3ccccc23)C(=O)O)cc1 (stereo not drawn) | -2.03% (inactive) | 14.2 | – | –
CN=C1S/C(=C\c2ccc(Sc3ccc(Cl)cc3)o2)C(=O)N1C | – | – | – | inactive
O=C1C2C(c3ccccc3)CC=CC2[C@H](c2ccc(C(F)(F)F)cc2)N1Cc1ccccc1 (stereo partly drawn) | – | – | 18.4 µM (active) | –
CCc1noc(C)c1C(=O)OCC(=O)c1ccccc1OC | – | -12.4 | – | inactive
CC(=O)Nc1ccc(OCC(O)Cn2c3ccccc3c3ccccc32)c(C)c1 (stereo not drawn) | -3.13% (inactive) | -16.4 | – | –
CN(C)S(=O)(=O)c1ccc(N2CCCC2)c(C(=O)Nc2ccccc2OC(F)F)c1 | 9.18% (inactive) | 29.4 | – | –

SMILES | lipid storage change, negative = inhibition | cell number change [%] | Potency | outcome
COc1ccc2c(c1OC)C(=O)NC(C)=C(C(=O)OC(C)(C)C)C2O (stereo not drawn) | – | 0.147 | 14.6 µM (active) | –
CC(C)(C)C1CCC2(CC1)SCC(=O)N2c1ccccc1 (stereo not drawn) | 9.11% (inactive) | -2.85 | – | –
COc1ccc(NC(=O)C#Cc2ccccc2)cc1 | – | -23.3 | 0.92 µM (active) | –
CCCC(=O)OCC(=O)c1[nH]c(C)c(C(C)=O)c1C | 4.32% (inactive) | 5.74 | – | –
CC1=C(C(=O)OCC(C)C)[C@]23C(=O)c4ccccc4[C@@]2(O1)OC(N)=C3C#N | 1.93% (inactive) | -12 | – | –
CCN1C(=O)[C@@H]2[C@@H](c3ccc(-c4ccc5c(c4)OCO5)c(OC)c3)N3CCC[C@@]3(C(=O)OC)[C@@H]2C1=O | 5.27% (inactive) | -1.65 | – | –
COc1ccccc1CNN | -3.56% (inactive) | -17.3 | – | –
CN(c1ccccc1)S(=O)(=O)c1cccc(NC(=O)CSc2nnc(C3CC3)n2C)c1 | – | 4.1 | 23.1 µM (active) | –
CCOC(=O)N1CCN(C(=O)c2ccc3c(=O)n(CCOC)c(=O)[nH]c3c2)CC1 | – | 1.58 | – | inactive
Cc1ccccc1C(=O)NCCn1cc(SCC(=O)NCC2CCCO2)c2ccccc21 (stereo not drawn) | -8.86% (inactive) | 4.31 | – | –
Cc1ccc2c(c1)N(CC(=O)NCCC1=CCCCC1)C(=O)c1cccnc1O2 | 0.185% (inactive) | 12.4 | – | –
Cc1ccccc1NCN1C(=O)C2CCC(C)(C1=O)C2(C)C (stereo not drawn) | -4.09% (inactive) | -11.4 | – | –
COC(=O)CN(c1cccc(C(C)=O)c1)S(C)(=O)=O | 8.86% (inactive) | -12.6 | – | –
O=C(CCl)Nc1c2c(nn1-c1ccccc1)CSC2 | – | -21.4 | 20.6 µM (active) | –
Fc1ccc(CN2CCN(C(c3ccccc3)c3ccccc3)CC2)cc1 | – | -21.3 | 16.4 µM (active) | –
COc1ccc(S(=O)(=O)N(C)c2ccc(C(=O)N3CCCCC3)cc2)cc1OC | 6.04% (inactive) | 2.05 | – | –
CCOc1ccc(C(=O)NC(C(=O)NCC(c2cccs2)N(C)C)C(C)C)cc1 (stereo not drawn) | 16.5% (inactive) | -5.63 | – | –
O=C(NCCCNC(=O)c1ccccc1Br)c1ccccc1Br | -4.06% (inactive) | -12.7 | – | –
CC(c1ccccc1)C1C(C#N)=C(N)OC2=C1C(=O)CC(C)(C)C2 (stereo not drawn) | 6.38% (inactive) | – | – | –
